Screens: PubChem BioAssay, several laboratories
Shown are actives, neighbours in structure and some others; about 4.1% of the full set was active somewhere.
Cav3 T inh: Cav3.2 calcium influx blockers – cell-based, Fluo-4 calcium fluorescence, FDSS, MLSMR library, primary screen; Voltage-dependent T-type calcium channel subunit alpha-1H (Homo sapiens), O95180; AID 449739, 2010; hit rate 4% among 100,000; Cav3.2-expressing cells; hits give low values; B-score at 10 µM;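 active = single-dose well whose peak fluorescence ratio is a statistical outlier from its plate by either plate-standardised score or position-corrected B-score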
MRP resist rev: reversal of MRP1-mediated doxorubicin resistance, primary screen, H69AR cells, doxorubicin co-treatment; H69AR cells + 2 uM doxorubicin, CellTiter-Glo, 72 h; differential viability (reversal), % at 10 µM; hit rate 0.04% among 85,000;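 active = viability drop by adding the cancer drug above about 55%, with treated viability meeting a 40% cutoff, limit read from the data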;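 note: larger differential means the compound sensitizes cells more to doxorubicin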
PTK2B oligo ant: antagonists of Pyk2 self-association, primary screen, Q293 cells, FERM NanoBiT luminescence, HTS; hits give low values; hit rate 0.83% among 99,000; AID 1347419, 2020; z-score (the deposit names both 25 µM and 10 µM);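 active = Z-score of -3 or lower, scaled per plate to the spread of control and sample wells; inactive = z-score above -3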;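 note: negative z-score means lost luminescence so less FERM oligomerization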
MRP1 act: H69AR viability gain despite doxorubicin, primary screen, MRP-1 activator project, H69AR cells, CellTiter-Glo. viability rescue. viability increase, % at 10 µM. hit rate 0.61% among 140,000;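 active = viability gain under doxorubicin at or above a set limit, the compound median plus 3 SD, cut at about 4.7% in these data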;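 note: MRP-1 overexpressing cells given doxorubicin 25 µM after compound pretreatment; 18-22 h compound pretreatment then 72 h with doxorubicin before readout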
Mac1 fbg enh: enhancers of CD11b/CD18 adhesion to fibrinogen, primary screen, K562 cells, luminescence; Integrin beta-2 (Homo sapiens) + Integrin alpha-M (Homo sapiens), P05107+P11215; ATPlite luminescence; activation, % at 10 µM; hit rate 0.07% among 93,000;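 active = 10 µM primary screen giving 50% or more activity, confirmed by 40% or more on retest at that dose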
Target sequence (P05107 whole entry, looked up, other chains not shown): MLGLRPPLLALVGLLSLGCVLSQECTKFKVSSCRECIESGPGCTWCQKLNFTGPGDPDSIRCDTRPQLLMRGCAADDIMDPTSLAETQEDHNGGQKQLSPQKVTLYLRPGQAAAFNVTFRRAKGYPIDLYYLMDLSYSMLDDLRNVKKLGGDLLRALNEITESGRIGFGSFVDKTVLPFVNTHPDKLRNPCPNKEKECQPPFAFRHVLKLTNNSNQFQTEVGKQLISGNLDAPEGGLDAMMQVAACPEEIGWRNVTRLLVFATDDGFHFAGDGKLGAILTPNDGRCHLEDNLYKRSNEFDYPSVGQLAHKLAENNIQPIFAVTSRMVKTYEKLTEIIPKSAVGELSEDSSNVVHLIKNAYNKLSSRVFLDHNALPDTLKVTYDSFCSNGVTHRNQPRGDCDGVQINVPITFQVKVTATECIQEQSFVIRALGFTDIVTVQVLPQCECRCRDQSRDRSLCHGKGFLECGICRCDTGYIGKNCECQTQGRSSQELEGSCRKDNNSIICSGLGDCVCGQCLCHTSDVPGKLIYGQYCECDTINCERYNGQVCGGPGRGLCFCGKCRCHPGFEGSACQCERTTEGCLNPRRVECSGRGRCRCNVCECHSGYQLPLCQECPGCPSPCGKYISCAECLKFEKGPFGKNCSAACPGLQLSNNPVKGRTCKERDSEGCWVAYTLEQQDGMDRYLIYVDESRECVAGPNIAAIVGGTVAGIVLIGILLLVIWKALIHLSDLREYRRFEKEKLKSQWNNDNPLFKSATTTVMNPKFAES
CD11b adhes inh: inhibitors of CD11b/CD18 adhesion to fibrinogen, primary screen, K562 cells, luminescence; Integrin beta-2 (Homo sapiens) + Integrin alpha-M (Homo sapiens), P05107+P11215; ATPlite luminescence; Mn2+ added to activate the integrin; inhibition, % at 10 µM; hit rate 0.54% among 93,000; AID 1497, 2009;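 active = primary inhibition of 50% or more at 10 µM, then 40% or more on retest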
Hits are given with their value; i = inactive; nt = no result given.

SMILES	Cav3 T inh	MRP resist rev	PTK2B oligo ant	MRP1 act	Mac1 fbg enh	CD11b adhes inh
O=C(CCCn1c(=O)[nH]c2cc(Cl)ccc2c1=O)N1CCN(c2ccc([N+](=O)[O-])cc2)CC1	i	nt	i	i	i	i
S=C(NCCC(c1ccccc1)c1ccccc1)Nc1ccc(Cl)cc1	-3	nt	i	i	i	i
O=C(CSCc1ccc(Cl)cc1)Nc1ccc2c(c1)OCO2	-5.65	i	i	i	nt	nt
COc1ccc(Nc2ncc(C(=O)N3CCC(C(N)=O)CC3)c3ccccc23)cc1	i	i	i	i	nt	nt
Cc1ccc(-c2noc(CSc3nnnn3C3CCCCC3)n2)cc1	-4.6	i	nt	i	i	i
Cc1ccc(-c2ccc(C3C(C#N)=C(N)Oc4n[nH]c(C)c43)o2)cc1 (stereo unspecified)	i	i	i	i	nt	nt
Cc1[nH]c2ccccc2c1/C=C(\C#N)S(=O)(=O)c1ccccc1	i	i	i	i	i	i
Cc1ccc(Cn2ccc(NC(=O)c3c(-c4ccccc4Cl)noc3C)n2)cc1	-5.52	i	i	i	i	i
N#CCCn1cc(/C=N/O)c(-c2ccc(Cl)cc2)n1	i	i	-3.5	i	nt	nt
CC(=O)Nc1ccc(S(=O)(=O)N2CCCN(S(=O)(=O)c3ccc(NC(C)=O)cc3)CC2)cc1	nt	i	i	i	i	i
O=C(OCC(=O)c1ccc(Cl)s1)c1ccccn1	nt	nt	i	i	i	i
Cc1ccccc1C(=O)NCCCc1ccccc1	nt	nt	nt	i	nt	nt
O=C(NCC(c1cccs1)N1CCOCC1)c1ccccc1NS(=O)(=O)c1cccc([N+](=O)[O-])c1 (stereo unspecified)	nt	nt	nt	i	i	i
C=C(C)CN(CC)c1nc(N)c2c(N)nc3c(c2c1C#N)CC(=O)N3C12CC3CC(CC(C3)C1)C2	i	nt	i	i	i	i
CN1C(=O)C2(c3ccccc31)N(C)CC(c1ccccc1)C21SC(=S)N(Cc2ccco2)C1=O (stereo unspecified)	i	i	i	i	nt	nt
COc1cccc(C(=O)N(Cc2ccccc2)Cc2cc3cc4c(cc3[nH]c2=O)OCCO4)c1	i	i	-3.3	i	nt	nt
CC(=O)N1CCN=C1SCc1ccc(Br)cc1	-4.8	i	nt	9.4	i	i
O=C(Nc1ccc(Oc2ccccc2)cc1)C1CCN(c2c3c(nc4ncnn24)CCC3)CC1	i	i	-3.29	i	nt	nt
Cc1ccccc1OCCC(=O)Nc1cccc(S(=O)(=O)Nc2ccccc2Cl)c1	nt	nt	nt	i	nt	nt
O=C(N/N=C/c1c[nH]c2ccc(Br)cc12)c1ccncc1	nt	nt	nt	i	i	i
O=C(NCc1ccco1)C1CCN(c2nc3ccccc3n2Cc2ccccc2F)CC1	-7.07	i	nt	i	i	i
C=C1/C(=C\C=C2/CCC[C@]3(C)[C@@H]([C@H](C)/C=C/[C@@H](O)C4CC4)CC[C@@H]23)C[C@@H](O)C[C@@H]1O	i	nt	nt	nt	nt	nt
Cc1cccc(-c2noc(CN(C(=O)C34CC5CC(CC(C5)C3)C4)C(C)C)n2)c1	i	i	i	i	i	i
O=C(CN(C1CC1)S(=O)(=O)c1ccc(S(=O)(=O)NC2CCCCC2)cc1)Nc1ccccc1	-11.7	i	i	i	i	i
O=C(Nc1ccc2c(c1)CCC2)C1CCN(c2c3c(nc4ncnn24)CCC3)CC1	2.82	i	i	i	i	i
SMILES	Cav3 T inh	MRP resist rev	PTK2B oligo ant	MRP1 act	Mac1 fbg enh	CD11b adhes inh
CC1CCN(C(=O)C2CCN(CCCc3ccccc3)CC2)CC1	-4.5	i	nt	i	i	i
C=CCn1c(C)cc(C(=O)COc2ccc(S(=O)(=O)N3CCCC3)cc2[N+](=O)[O-])c1C	nt	nt	nt	i	nt	nt
CCN(CC)S(=O)(=O)c1ccc(Cc2ncc(C(F)(F)F)cc2Cl)s1	-3.68	i	i	i	i	i
O=C(c1ccc(F)cc1)C1CCN(CCn2c(=S)[nH]c3ccccc3c2=O)CC1	-4.8	nt	nt	nt	nt	nt
Cc1ccc(C(=O)CSc2nnc(COc3cccc(C)c3)o2)cc1	i	92.3	i	i	i	i
CCn1c(SCC(=O)c2cc(OC)ccc2OC)nc2c1c(=O)n(C)c(=O)n2C	nt	i	nt	nt	i	i
O=C(CSc1ccccc1)Nc1nnc(COc2ccc(Cl)cc2)s1	nt	nt	nt	7.1	nt	nt
Cc1ccc(-c2nc3ccccc3o2)cc1NC(=S)NC(=O)c1cccs1	i	nt	i	i	i	i
CC(C)N(Cc1nc(-c2ccc(Cl)cc2)no1)C(=O)CCCN1C(=O)c2ccccc2C1=O	-5.01	i	nt	i	i	i
O=C(CCS(=O)(=O)Cc1ccccc1)NCc1ccco1	i	i	i	i	i	i
COc1cc(OC)cc(N(C(=O)c2ccco2)C(C(=O)NC2CCCC2)c2ccc(N(C)C)cc2)c1 (stereo unspecified)	i	i	i	i	i	i
COC(=O)c1ccc(Sc2ccccc2NS(=O)(=O)c2ccc(C)cc2)nc1	i	nt	i	i	nt	nt
CCc1nnc(NC(=O)CSc2nnc(COc3ccccc3)n2-c2ccc(C)cc2)s1	i	i	i	i	i	i
COc1ccc(OC)c(-c2cc(C(=O)Nc3sc4c(c3C#N)CCC(C)C4)c3ccccc3n2)c1 (stereo unspecified)	i	nt	i	i	93.2	i
CCC(C)[C@H](NC(=O)OC(C)(C)C)C(=O)N/N=C/c1cccc2nccnc12 (stereo partly specified)	i	i	i	i	i	i
Cc1cccc(NC(=O)CCC(=O)N/N=C/c2cc([N+](=O)[O-])ccc2O)c1	nt	nt	nt	4.9	nt	nt
CCCCC1(C(=O)OCC)CC(CN2CCOCC2)OC1=O (stereo unspecified)	i	i	i	i	i	i
CC1=C(C(=O)OCC(C)C)C(c2cccc(F)c2)N2C(=O)C(C)SC2=N1 (stereo unspecified)	-6.14	i	i	i	i	i
CCOC(=O)c1[nH]c(C)c(C(=O)NC(C)CC)c1C (stereo unspecified)	i	i	nt	i	i	i
CCOC(=O)N1CCN(C(=O)CSCC(=O)Nc2nc(-c3ccccc3)cs2)CC1	i	i	i	i	nt	nt
Cc1cccc(NC(=O)CSc2nc3ccccc3o2)c1	-6.94	nt	i	i	i	i
CNC(=S)NCCN1CCOCC1	nt	nt	nt	i	nt	nt
Cc1nn2c(N3CCCC3)cc(C(C)C)nc2c1-c1ccccc1	i	i	i	i	i	i
CCOC(=O)c1cn(-c2nc(-c3ccc(Cl)c(Cl)c3)cs2)c2c(F)c(N3CCOCC3)c(F)cc2c1=O	nt	nt	i	i	51.9	i
O=c1c2ccccc2nnn1CSc1nnc(C2COc3ccccc3O2)n1-c1ccccc1 (stereo unspecified)	-6.05	i	i	i	i	i
C=CCNc1nnc(SC2CC(=O)N(c3ccc(OCCC)cc3)C2=O)s1 (stereo unspecified)	3.3	i	i	i	i	i
O=C(CSc1nnc(C23CC4CC(CC(C4)C2)C3)o1)Nc1ccc(N2CCOCC2)c(Cl)c1	i	i	-3.26	i	i	i
